# Source: PubChem BioAssay (NMMLSC)
# Most compounds without a hit are left out; they make up all but 2.9% or so of the library.
# B2AR ag: agonists of human beta-2 adrenergic receptor inducing internalization; P07550; Am2.2-beta2AR cells, FAP receptor internalization, flow cytometry; response, % (concentration not given with the values); actives 0.43% (n = 340,000);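 active means response above a set limit, near 3 SD of response in nonfluorescent compounds, cut at about 42% in these data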
# MEKK2mut PB1 HTS: signal of MEK5 binding to mutant human MEKK2 PB1 domain | actives 0.35% (n = 290,000) | bead flow cytometry, Alexa488-MEK5 binding to MEKK2 mutant | percent response, % at 10 µM | AID 1530; in the data active means percent response above about 24%, passing the limit was not always enough
# MEKK2wt PB1 HTS: raises or lowers MEK5 binding to wildtype human MEKK2 PB1 domain | Q9Y2U5 | bead flow cytometry, Alexa488-MEK5 binding to MEKK2 WT; actives lie on both sides | binding response (% of control), % at 10 µM | actives 1.1% (n = 290,000) | AID 1531; in the data active means binding response below about 67% or above about 130%; inconclusive means no clear call, values can overlap the other calls; inactive means in between
# MEKK3 PB1 HTS: raises or lowers MEK5 binding to the human MEKK3 PB1 domain. binding response (% of control), % at 10 µM. AID 1529. bead-based flow cytometry, Alexa488-MEK5 binding to MEKK3; actives lie on both sides; 0 = blocked by unlabeled MEK5, 100 = vehicle. actives 1.4% (n = 290,000). Q99759;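 active means binding response more than 3 SD above or below the average of its plate-row segment, actives on both sides; inconclusive means wells at one plate position flagged as instrument error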;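 further: Alexa488 bead fluorescence after subtracting the streptavidin-only scavenger bead signal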
# GRK2 inh: human GRK2 inhibition via aptamer displacement. P25098. bead flow cytometry, FAM-aptamer displacement from GRK2. inhibition of aptamer binding, % at 10 µM. actives 0.59% (n = 330,000). AID 488847;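 active means inhibition of aptamer binding above 40%, roughly 3 SD of noise, on plates passing a quality check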;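 further: median bead fluorescence of bound FAM aptamer so fluorescent compounds give negative values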
# Target sequence (P25098 whole entry, looked up): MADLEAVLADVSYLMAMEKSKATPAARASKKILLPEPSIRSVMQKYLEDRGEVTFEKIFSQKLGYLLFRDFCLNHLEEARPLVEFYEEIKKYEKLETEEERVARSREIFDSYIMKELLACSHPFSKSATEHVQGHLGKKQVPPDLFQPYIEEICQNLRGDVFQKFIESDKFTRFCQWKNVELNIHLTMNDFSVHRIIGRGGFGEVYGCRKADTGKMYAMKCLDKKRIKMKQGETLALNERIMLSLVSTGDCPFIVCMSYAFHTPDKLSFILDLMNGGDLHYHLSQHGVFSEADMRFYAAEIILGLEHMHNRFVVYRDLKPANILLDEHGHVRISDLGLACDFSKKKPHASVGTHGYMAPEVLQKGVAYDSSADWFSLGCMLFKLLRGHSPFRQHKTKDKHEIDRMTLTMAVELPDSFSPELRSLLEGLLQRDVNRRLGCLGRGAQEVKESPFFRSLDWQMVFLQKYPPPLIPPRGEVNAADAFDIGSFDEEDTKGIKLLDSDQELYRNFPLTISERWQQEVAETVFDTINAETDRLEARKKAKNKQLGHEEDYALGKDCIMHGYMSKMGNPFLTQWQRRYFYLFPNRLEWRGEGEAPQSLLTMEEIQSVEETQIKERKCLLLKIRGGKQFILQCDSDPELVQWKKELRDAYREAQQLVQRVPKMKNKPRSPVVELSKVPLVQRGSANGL
# MEKK2wt confirm: raises or lowers MEK5 binding to wildtype human MEKK2, retest; shares compounds with MEKK3 PB1 HTS; bead flow cytometry, Alexa488-MEK5 binding to MEKK2 WT; actives lie on both sides; binding response (% of control), % at 10 µM; actives 2.4% (n = 5,900); in the data active means binding response below about 16% or above about 210%; inactive means in between
# MEKK2mut confirm: signal of MEK5 binding to mutant human MEKK2, retest; bead flow cytometry, Alexa488-MEK5 binding to MEKK2 mutant; actives 2% (n = 5,900); shares compounds with MEKK3 PB1 HTS; percent response, % at 10 µM; AID 1893; in the data active means percent response mostly above about 71%, no sharp cut-off; inactive means mostly below about 38%;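 further: higher means compound restores mutant binding toward wildtype level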
# MEKK3-MEK5 inh: confirmation of inhibitors of MEK5 binding to human MEKK3; bead flow cytometry, Alexa488-MEK5 binding to MEKK3; active compounds read low; AID 1894; binding response (% of control), % at 10 µM; actives 1.8% (n = 5,900); shares compounds with MEKK3 PB1 HTS;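 active means binding response below 72% of control, or above a set upper limit, though filed actives all read lower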;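 further: 100% = DMSO only wells and 0% = binding blocked by excess unlabeled MEK5; lower values mean stronger disruption of MEK5 binding to MEKK3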
# * = called active by the depositor; ? = inconclusive; / = no result shown; [ ] = remark or other dose.
SMILES,B2AR ag,MEKK2mut PB1 HTS,MEKK2wt PB1 HTS,MEKK3 PB1 HTS,GRK2 inh,MEKK2wt confirm,MEKK2mut confirm,MEKK3-MEK5 inh
CC1=C(C#N)C(=O)NC(=O)/C1=C/c1ccc(-c2ccc(S(N)(=O)=O)cc2)o1,-1.4,-13.0,3.0*[inhibitor],7.0*[inhibitor],4.0,82.0,-12.0,88.0
O=C(CSc1nnc(NC(=O)Cc2ccc(F)cc2)s1)NCc1ccco1,-5.7,-1.0,96.0,102.0,2.0,/,/,/
COc1ccc2[nH]c(=O)c(CNC3CCCCC3)cc2c1,2.0,-8.0,87.0,78.0*[inhibitor],2.0,91.0,-14.0,85.0
C[C@H](CO)N1C[C@H](C)[C@@H](CN(C)C(=O)Nc2ccc3c(c2)OCO3)Oc2c(NC(=O)Nc3ccc(C(F)(F)F)cc3)cccc2C1=O,19.8,/,/,/,3.0,/,/,/
O=C(Cn1cnc2ccccc21)N/N=C/c1cccs1,-8.6,2.0,100.0,129.0*,5.0,105.0,-2.0,103.0
COC(=O)c1ccc(S(=O)(=O)N2Cc3ccccc3C2)cc1,1.4,1.0,117.0,135.0*,2.0,101.0,8.0,102.0
COc1cccc(NC(=O)CN(c2cccc(OC)c2)S(C)(=O)=O)c1,-2.3,-3.0,98.0,102.0,0.0,/,/,/
CCc1ccc(Nc2n[n+](-c3ccccc3)c(-c3cc(OC)c(OC)cc3Br)s2)cc1,-3.1,77.0*,194.0*,112.0,0.0,225.0*,75.0*,109.0
O=[N+]([O-])c1ccc(N2CCN(Cc3ccc([N+](=O)[O-])o3)CC2)cc1,1.7,6.0,109.0,101.0,0.0,/,/,/
O=C(c1cc(COc2cccc(C(F)(F)F)c2)on1)N1CCC(Oc2cccnc2)CC1,-8.4,0.0,101.0,97.0,0.0,/,/,/
Fc1ccc(-n2cc(CNCCc3ccncc3)c(-c3ccccc3Cl)n2)cc1,-17.6,10.0,113.0,99.0,0.0,/,/,/
CCCCC(CC)Cn1c(O)c(/C=C2\C=NN=C2c2ccccc2)sc1=S (configuration not stated),6.3,0.0,103.0,136.0*,0.0,108.0,-1.0,102.0
CCc1cc2cc(OC)ccc2nc1SCC(=O)NNC(=O)c1ccco1,-2.8,-7.0,97.0,99.0,0.0,/,/,/
COc1nc(NCCO)nc(Nc2ccccc2F)n1,-5.0,8.0,107.0,105.0,0.0,/,/,/
CCn1nc(NS(=O)(=O)c2ccc(NC(C)=O)cc2)c2cc3cccc(C)c3nc21,2.6,5.0,102.0,99.0,0.0,/,/,/
COc1ccc(C(=O)NNC(=O)COC(=O)c2sccc2C)cc1,-3.9,/,/,/,1.0,/,/,/
Cc1cc(C(=O)NNC(=O)c2ccc(Cl)c(S(N)(=O)=O)c2)c(C)o1,-5.9,/,/,/,0.0,/,/,/
COC(=O)c1ccc(N2CCCCC2)c(NC(=O)c2ccco2)c1,1.3,0.0,101.0,103.0,1.0,/,/,/
CCOc1ccc(N2CC(C(=O)Nc3nnc(CC)s3)CC2=O)cc1 (configuration not stated),4.7,-7.0,96.0,98.0,0.0,/,/,/
CCn1c(C)c(C2=CCN(S(=O)(=O)c3ccc(C)cc3)CC2)c2ccccc21,0.0,1.0,6.0*[inhibitor],85.0,0.0,104.0,5.0,103.0
COc1ccccc1NC(=O)CSc1nc2n[nH]c(C)c2c(=N)n1-c1ccccc1Cl,-3.3,18.0,140.0*,95.0,0.0,139.0,21.0,105.0
CCCCn1c(SCC(=O)Nc2nc(C)cs2)nnc1-c1cccnc1,-12.2,-41.0,1.0*[inhibitor],1.0*[inhibitor],/,110.0,14.0,107.0
CCOc1cc(N2CCOCC2)c(OCC)cc1NC(=O)CN1CCCC1,10.1,1.0,108.0,132.0*,2.0,101.0,-1.0,99.0
CN(C)CCCN=Cc1c(O)n(Cc2ccc3c(c2)OCO3)c(=O)c2ccccc12,/,9.0,125.0,96.0,0.0,/,/,/
Cc1cc(C(=O)N/N=C/c2cc(N=Nc3ccccc3)ccc2O)n[nH]1,-3.0,-4.0,66.0,38.0*[inhibitor],1.0,79.0,-16.0,86.0
SMILES,B2AR ag,MEKK2mut PB1 HTS,MEKK2wt PB1 HTS,MEKK3 PB1 HTS,GRK2 inh,MEKK2wt confirm,MEKK2mut confirm,MEKK3-MEK5 inh
COC(=O)CCCC1=CC2=C(c3ccccc3)C(=O)C(C)(OC(=O)C3CCCC3)C(=O)C2=CN1C1CC1 (configuration not stated),2.7,1.0,155.0*,122.0,0.0,103.0,0.0,102.0
COC(=O)c1cc(C)sc1NC(=O)CSc1ncccn1,-1.3,10.0,111.0,106.0,0.0,/,/,/
COc1ccc(-n2cc(CNC3CCN(C)CC3)c(-c3cccc(F)c3)n2)cc1,34.0,49.0,169.0*,108.0,0.0,150.0,36.0,109.0
OCCN1CCN(c2ncnc3c2sc2nc(N4CCOCC4)c4c(c23)CCC4)CC1,18.4,9.0,109.0,108.0,3.0,/,/,/
CCC(C)[C@H](NS(=O)(=O)c1ccc(F)cc1Br)C(=O)OC (some centres not stated),-8.0,/,/,/,/,/,/,/
CC(C)NC(=S)n1cc(C(=O)c2cc(Cl)cc(Cl)c2O)cn1,5.7,-1.0,98.0,102.0,0.0,/,/,/
Cc1ccc(CNC(=O)C(=O)NCC2CCCN2S(=O)(=O)c2cc(C)ccc2C)cc1 (configuration not stated),-10.4,/,/,/,0.0,/,/,/
C=C(C)CN=c1scc(C)n1/N=C/c1ccco1,2.8,-9.0,85.0,77.0*[inhibitor],1.0,73.0,-11.0,73.0
Cc1ccc(S(=O)(=O)N2CC=C(c3ccc(F)cc3)CC2)cc1,2.5,3.0,106.0,140.0*,3.0,100.0,1.0,106.0
CCc1ccc2c(CN3CCN(S(=O)(=O)c4ccccc4F)CC3)cc(=O)oc2c1,6.6,/,/,/,0.0,/,/,/
Cc1ccc(OCCOC(=O)c2cccc(S(=O)(=O)N3CC(C)OC(C)C3)c2)cc1 (configuration not stated),4.8,/,/,/,2.0,/,/,/
CCCCOP(=O)(OCCCC)C(Nc1ccccc1)c1ccc2c(c1)OCO2 (configuration not stated),6.6,1.0,113.0,144.0*,0.0,99.0,0.0,102.0
O=C(CCOc1ccccc1)Nc1ccnn1C1CCN(Cc2ccc(O)cc2)CC1,-0.7,22.0,148.0*,109.0,0.0,135.0,17.0,105.0
COc1cc(/C=C/C(=O)OCC(=O)Nc2cc(S(=O)(=O)N(C)C)ccc2Cl)ccc1O,-2.1,-19.0,83.0,87.0,2.0,/,/,/
COc1ccccc1NC(=O)c1cnc(SCC(=O)NCC2CCCO2)n(C)c1=O (configuration not stated),4.8,/,/,/,0.0,/,/,/
